DRD3 agonist: D3 dopamine receptor (human) agonism. P35462. D3R DiscoveRx beta-arrestin cells, luminescence, 90 min. max activation, %. hit rate 0.58% among 410,000. AID 652048; in the data active = max activation above about 30%; note: 0% is about no effect
Target sequence (P35462 whole entry, looked up): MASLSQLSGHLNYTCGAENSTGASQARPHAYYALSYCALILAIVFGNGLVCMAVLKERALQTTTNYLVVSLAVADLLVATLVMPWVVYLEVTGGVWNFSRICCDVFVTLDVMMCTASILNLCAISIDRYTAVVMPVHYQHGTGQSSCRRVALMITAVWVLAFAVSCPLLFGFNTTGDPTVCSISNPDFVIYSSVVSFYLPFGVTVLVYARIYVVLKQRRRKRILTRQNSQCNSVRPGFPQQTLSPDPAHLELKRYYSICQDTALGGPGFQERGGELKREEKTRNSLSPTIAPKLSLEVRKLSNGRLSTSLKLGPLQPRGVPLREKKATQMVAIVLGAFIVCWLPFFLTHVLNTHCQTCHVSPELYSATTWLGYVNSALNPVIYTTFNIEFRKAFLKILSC
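Agonist mode: compounds and dopamine controls were applied to plated cells for 90 min at 37 degrees C after an overnight attachment at 1500 cells/well. Luminescent read-out followed 30 - 60 minutes at room temperature with DiscoveRx detection reagent.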
S2 tox: reduces viability in counter-screen for ATXN expression inhibitors; S2 cells (HEK-293 line with an ATXN2-luciferase reporter) viability, CellTiter-Fluor protease fluorescence, 24 h; Potency, µM (doses to about 56.7 µM), actives largely listed as cytotoxic; hit rate 0.49% among 400,000; AID 651635; note: potency is the fitted concentration of half-maximal effect; nearly all actives have a fitted effect of over 40% in size
DRD3 antagonist: D3 dopamine receptor (human) antagonism; max response, negative = inhibition, %; hit rate 2.5% among 360,000; AID 652054; P35462; D3R cells, DiscoveRx beta-arrestin luminescence, antagonist mode; active compounds read low; in the data active = max response below about -50%; inconclusive = no clear call, values can overlap the other calls; note: % is set by controls: 0 for no effect and ±100 for the full control effect
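Cells plated overnight at 1500 cells/well, then exposed to library compounds with dopamine controls for 90 minutes at 37 degrees C. DiscoveRx reagent added for 30–60 minutes at room temperature; luminescence read, quantitative HTS format.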
TGFb SMAD3 inh: inhibitors of TGF-b signaling | AID 588855 | hit rate 1.2% among 410,000 | Potency, µM (top dose mostly 46.1 µM), for the others: at the highest dose activity, negative = inhibition, usual class: inhibitors | HepG2 CAGA-GFP TGF-b/SMAD3 reporter, GFP fluorescence, 18 h; TGF-beta stimulated, 500 pg/mL final; note: potency is the fitted concentration of half-maximal effect; % is set by controls: 0 for no effect and ±100 for the full control effect; nearly all actives have a fitted effect of over 65% in size
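HEPG2 CAGA-GFP cells (1000/well, DMEM with 1% FBS) were pre-incubated 2 h at 37 degrees C, given compound by pin tool, then stimulated with TGF-beta at 500 pg/mL final for 18 h before per-cell GFP fluorescence imaging.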
HepG2 viability: kills HepG2 cells in TGF-b inhibitor counter-screen; AID 588856; hit rate 0.76% among 410,000; HepG2 CAGA-GFP viability, ATP luminescence, 18 h; Potency, µM (doses to about 46.1 µM), for inactives: at the highest dose activity change, negative = cytotoxicity, hits mostly cytotoxic; note: potency is the fitted concentration of half-maximal effect
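CellTiter-Glo luminescence gave cytotoxicity after 18 hours at 37 degrees C. The cells were HepG2 CAGA-GFP in 1% FBS DMEM, stimulated with 500 pg/mL TGF-beta after compound addition. %Activity was normalised to no-cell wells (complete cell-killing) and DMSO (no toxicity), and curves were fitted and classified.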
ATXN2 expr inh: ATXN2 expression inhibition | HEK-293 ATXN2-luciferase reporter, luminescence, 24 h | hit rate 0.72% among 360,000 | Potency, µM (top dose mostly 57 µM), without a hit: at the top dose activity change, negative = inhibition, hits mostly inhibitors; note: potency is the fitted concentration of half-maximal effect; % is set by controls: 0 for no effect and ±100 for the full control effect; nearly all actives have a fitted effect of over 55% in size
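qHTS (up to 57 uM final) was run with 24 h compound exposure of reporter cells at 37 °C. Each well was multiplexed: SteadyGlo luminescence measured ATXN2-luciferase expression after a fluorogenic Gly-Phe-AFC viability readout (25 uM final).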
Numbers without * were called inactive; i = inactive; ? = inconclusive; · = no result shown; ! = a repeat was not active; [ ] = another dose, or the depositor's remark. An excerpt weighted towards active compounds, which were near 4.8% of everything screened. Unless noted, calls come from the whole dose curve; as a rule, active = well fitted curve in the direction sought with a large enough effect; inconclusive = small, poorly fitted or top-dose-only effect, or another doubt; inactive = no such curve, though single readings can be large; an effect the other way counts as inactive or inconclusive.

SMILES	DRD3 agonist	S2 tox	DRD3 antagonist	TGFb SMAD3 inh	HepG2 viability	ATXN2 expr inh
CC(CN1CCCC1)OC(=O)c1ccc(Cl)cc1Cl (stereo unspecified)	-19.7	i	-79.6*	5.8%	-1.0%	·
CCN(CC)CCOC(=O)C(c1ccccc1)c1ccccc1	-82.0	i	-66.6*	5.8%	14.3%	-4.7%
CC(C)OC(=O)n1c(=S)oc2ccccc21	-2.1	i	13.1	-13.3%	-5.4%	-1.1%
Cc1ccc(Nc2cc(C)nn2-c2nc(C)cc(C)n2)cc1	0.2	i	?	-9.2%	-14.4%	?
Cc1cc(C(=O)NCC2CCC3(CCN(Cc4ccc(F)cc4)CC3)O2)n(C)n1 (stereo unspecified)	·	i	·	·	·	·
COc1ccsc1C(=O)N1CCN(Cc2ccc3c(c2)OCO3)CC1	-2.3	i	-63.4*	9.7%	-37.2%	-12.9%
Cc1ccc(-c2c(C(=O)N3CCN(c4cccc(C)c4)C(C)C3)oc(=O)c3ccccc23)cc1 (stereo unspecified)	8.9	i	·	?	-34.6%	-18.4%
CCCNC(=O)c1cnc2sc(N3CCCCCC3)nn2c1=O	7.8	·	·	-17.2%	-3.4%	·
O=C(NC1CC2CCC(C1)N2Cc1ccccc1)c1ccccc1Br (stereo unspecified)	-19.3	?	-78.9*	0.8%	-20.3%	·
Cc1ccc(-n2nc3ccc(NC(=O)c4cc5ccccc5o4)cc3n2)cc1	-10.2	i	·	-5.6%	-12.3%	30.0%
CCOc1ccc(CCNC(=O)c2ccc3c(c2)N(Cc2ccccc2)C(=O)c2ccccc2S3=O)cc1OCC (stereo unspecified)	10.1	i	·	0.0%	-9.2%	0.5%
CCOC(=O)c1cc(OC(=O)c2ccc(C)cc2)n(-c2ccccc2)n1	-3.1	i	·	-16.5%	-48.5%	52.1%
Cc1ccc(CNC(=O)CCc2nnc3n(C)c(=O)c4sccc4n23)cc1	5.7	i	·	10.2%	6.2%	13.1%
CCCC(CC)Sc1nc2c([nH]1)c(=S)n(C)c(=O)n2C (stereo unspecified)	4.8	i	-0.7	7.94µM*	-0.6%	-28.2%
COC(=O)c1c(NC(=O)c2ccc(Br)s2)sc2c1CCC2	30.2*	i	30.1	-1.8%	3.8%	-3.5%
COc1ccc(NC(=O)CCN2CCN(Cc3ccccc3)CC2)c(OC)c1	21.4	i	?	14.8%	-1.9%	·
Cc1ccc(C)c(NC(=S)N/N=C2\CCc3ccccc32)c1	-1.1	i	-28.0	?	-18.1%	·
CCOC(=O)C1(CC2CC2)CCN(Cc2ccc3cccc(F)c3n2)CC1	-19.0	i	-95.6*	-19.7%	-28.3%	-15.5%
CCc1cccc(CC)c1NC(=O)CN(CC(=O)O)CC(=O)O	-6.1	i	1.4	-1.3%	-2.8%	-4.8%
CC(C)(C)C(=O)Cn1ncc(N2CCCC2)c(Br)c1=O	4.4	i	18.6	5.6%	1.9%	32.4%
COC(=O)C1=C(C(=O)c2ccccc2)C(c2ccc(OC)c(OC)c2)Nc2nnnn21 (stereo unspecified)	-3.6	i	-74.6*	20.0%	-1.5%	6.7%
COc1ccccc1CN1CCC2(CCC(CNC(=O)c3ccccc3N(C)C)O2)CC1 (stereo unspecified)	·	i	·	·	·	·
CCc1ccc(-c2[nH]nc3nc(-c4ccc(OC)cc4)cc(C(=O)NCCc4ccc(OC)c(OC)c4)c23)cc1	13.5	i	·	10µM*	-61.8%	?
CCN(CC)c1ccc(/C=C2/SC(=O)N(C(C)C)C2=O)o1	-6.8	?	-91.4*	142.4%	-110.7%	-19.4%
Cc1cccc(NS(=O)(=O)c2cccc(C(=O)NCC(c3ccco3)N3CCCCC3)c2)c1 (stereo unspecified)	-10.5	i	-63.7*	-5.9%	19.4%	0.2%
SMILES	DRD3 agonist	S2 tox	DRD3 antagonist	TGFb SMAD3 inh	HepG2 viability	ATXN2 expr inh
CCc1ccc(OCCCSc2nc(-c3ccc(C(C)(C)C)cc3)nc3cc(=O)[nH]n23)cc1	5.2	·	·	·	-73.3%	·
CCCCCc1cc(=O)oc2c(C(CCN3CCCC3)c3cc(OC)c(OC)c(OC)c3)c(OC)cc(OC)c12 (stereo unspecified)	-44.1	·	-50.8*	?	15.8µM*	?
CCOC(=O)c1cc(C)n(CC2CCC(C(=O)Nc3ccc(OC)cc3)CC2)c1C (stereo unspecified)	30.5*	·	·	?	-23.7%	·
COc1ccc(-c2c(C(=O)c3ccccc3)[nH]c(N)c2C(=O)c2ccccc2)cc1OC	-10.1	?	-66.7*	·	·	-8.4%
CCCCNc1c(-c2ccc(-c3ccc(OC)cc3)c(OC)c2)nc2ccccn12	102.4*	i	188.0	?	-72.7%	?
COc1ccc(-c2c(C(=O)c3ccccc3)[nH]c(N)c2C(=O)c2ccc(Br)cc2)cc1OC	-4.0	?	-73.1*	·	·	-7.9%
Cc1ccc(Sc2c([N+](=O)[O-])c(=O)n(C)c3ccccc23)cc1	-27.5	·	-71.5*	?	-46.3%	?
COc1ccc(CCNc2oc(COc3ccccc3)nc2C#N)cc1	-4.1	i	-12.8	-1.7%	-44.0%	3.6%
NCCc1c(-c2ccccc2)n(-c2ccccc2)c2ccccc12	-17.0	?	-26.0	?	20µM*	28.2µM*
CC(CNC(=O)c1ccc(CSc2nc3ccncc3n2Cc2cccc(F)c2)cc1)c1ccccc1 (stereo unspecified)	-21.1	?	·	10µM*	-20.1%	-33.6%
O=C(Nc1ccccc1NC(=O)NC1CCCCC1)NC1CCCCC1	-10.9	?	?	-18.4%	-10.9%	20µM*
O=C(Nc1nnc(S(=O)(=O)N2CCc3ccccc32)s1)c1ccccc1	-15.6	i	·	?	-39.4%	10.0%
Cc1cc(C(=O)Nc2cnc3ccccc3c2)ccc1[N+](=O)[O-]	-0.8	i	5.4	1.7%	20.6%	28.7%[11.3 µM]
CCSc1nn(CC(=O)Nc2cccc(Cl)c2)c(N)c1S(=O)(=O)c1ccc(OC)cc1	1.2	?	·	?	-27.3%	?
Oc1ccccc1CN1CCC(C(O)(c2ccccc2)c2ccccc2)CC1	-4.4	i	0.0	-6.3%	-29.2%	4.4%
CCCCN1C2=NC(c3ccccc3)CN2c2ccccc21 (stereo unspecified)	-15.5	i	-15.7	-5.3%	6.31µM*	-30.6%
CC1CCCN(CCCOc2ccc(Br)cc2Cl)C1 (stereo unspecified)	-11.6	i	-77.2*	2.3%	0.8%	-6.4%
N#C/C(=C\c1ccc(Cl)cc1)C(=O)NCC1CCCO1 (stereo unspecified)	9.9	i	·	2.3%	-25.1%	9.4%
COC(=O)CN1C(=O)CSc2ccc(S(=O)(=O)Nc3cccc(C)c3)cc21	7.8	·	·	-28.0%	-33.9%	·
COc1ccc(NC(=O)CN2CCN(CC(=O)Nc3ccccc3OC)CC2)c(OC)c1	4.1	i	3.0	9.0%	-0.3%	-4.2%
Cc1nc2n(c(=O)c1CCN1CCC(c3noc4cc(F)ccc34)CC1)CCC[C@H]2O	-30.0	i	·	·	·	-10.8%[25.6 µM]

Screening data (PubChem)
